According to ChEMBL document CHEMBL2218924, “A broad activity screen in support of a chemogenomic map for kinase signalling research and drug discovery” (Biochem J, 2013):

Key:
[1] = target: Tyrosine-protein kinase SYK (Homo sapiens) (UniProt P43405); conditions: at 10 µM
[2] = target: T1, Mitogen-activated protein kinase kinase kinase 7 (Homo sapiens) (UniProt O43318); conditions: at 1 µM
T1 sequence (whole entry): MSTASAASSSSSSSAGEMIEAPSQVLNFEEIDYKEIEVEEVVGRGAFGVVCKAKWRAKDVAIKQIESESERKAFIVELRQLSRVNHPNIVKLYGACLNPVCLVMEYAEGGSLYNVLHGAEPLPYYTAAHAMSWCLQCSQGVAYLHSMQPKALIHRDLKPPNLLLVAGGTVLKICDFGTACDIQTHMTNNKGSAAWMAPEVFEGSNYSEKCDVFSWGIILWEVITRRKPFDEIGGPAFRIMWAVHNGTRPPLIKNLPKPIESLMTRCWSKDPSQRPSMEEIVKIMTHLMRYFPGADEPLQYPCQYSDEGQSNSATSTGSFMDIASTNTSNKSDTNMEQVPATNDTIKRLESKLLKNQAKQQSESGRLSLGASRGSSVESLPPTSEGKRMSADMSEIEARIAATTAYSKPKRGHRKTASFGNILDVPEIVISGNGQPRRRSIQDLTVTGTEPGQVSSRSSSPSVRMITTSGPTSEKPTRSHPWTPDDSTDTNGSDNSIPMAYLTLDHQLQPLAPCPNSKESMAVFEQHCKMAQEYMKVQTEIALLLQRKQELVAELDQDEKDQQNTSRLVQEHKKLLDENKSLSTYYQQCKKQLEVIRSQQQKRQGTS

[3] = target: T1, Mitogen-activated protein kinase kinase kinase 7 (Homo sapiens); conditions: at 10 µM
[4] = target: T2, Serine/threonine-protein kinase TAO1 (Homo sapiens) (UniProt Q7L7X3); conditions: at 1 µM
T2 sequence (whole entry): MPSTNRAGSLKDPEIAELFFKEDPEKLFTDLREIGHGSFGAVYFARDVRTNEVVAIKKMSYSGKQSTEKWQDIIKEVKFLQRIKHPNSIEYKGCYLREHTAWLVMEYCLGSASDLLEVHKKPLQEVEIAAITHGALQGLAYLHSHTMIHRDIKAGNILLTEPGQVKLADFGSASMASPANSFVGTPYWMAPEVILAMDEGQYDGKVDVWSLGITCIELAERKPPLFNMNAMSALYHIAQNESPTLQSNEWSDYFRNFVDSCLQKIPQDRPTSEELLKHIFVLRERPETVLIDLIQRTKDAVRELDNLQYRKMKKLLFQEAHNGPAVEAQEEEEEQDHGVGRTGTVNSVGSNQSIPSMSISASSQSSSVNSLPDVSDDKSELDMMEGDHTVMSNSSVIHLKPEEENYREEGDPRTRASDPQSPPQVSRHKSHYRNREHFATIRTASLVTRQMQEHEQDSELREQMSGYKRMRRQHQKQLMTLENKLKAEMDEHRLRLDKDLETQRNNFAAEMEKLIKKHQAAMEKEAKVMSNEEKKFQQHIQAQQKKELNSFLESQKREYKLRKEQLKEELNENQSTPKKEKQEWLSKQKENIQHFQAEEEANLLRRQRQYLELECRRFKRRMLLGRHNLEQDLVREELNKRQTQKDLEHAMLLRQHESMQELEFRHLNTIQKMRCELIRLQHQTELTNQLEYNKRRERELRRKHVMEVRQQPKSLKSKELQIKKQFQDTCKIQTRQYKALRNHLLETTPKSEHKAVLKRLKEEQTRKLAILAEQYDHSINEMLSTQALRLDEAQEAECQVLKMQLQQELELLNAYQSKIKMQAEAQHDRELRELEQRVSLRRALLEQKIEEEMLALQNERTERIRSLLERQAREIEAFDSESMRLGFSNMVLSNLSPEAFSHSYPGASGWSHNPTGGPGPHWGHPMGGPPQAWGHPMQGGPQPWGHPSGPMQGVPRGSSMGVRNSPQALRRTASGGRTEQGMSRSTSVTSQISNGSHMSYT

[5] = target: T2, Serine/threonine-protein kinase TAO1 (Homo sapiens); conditions: at 10 µM
[6] = target: T3, Serine/threonine-protein kinase TAO2 (Homo sapiens) (UniProt Q9UL54); conditions: at 1 µM
T3 sequence (whole entry): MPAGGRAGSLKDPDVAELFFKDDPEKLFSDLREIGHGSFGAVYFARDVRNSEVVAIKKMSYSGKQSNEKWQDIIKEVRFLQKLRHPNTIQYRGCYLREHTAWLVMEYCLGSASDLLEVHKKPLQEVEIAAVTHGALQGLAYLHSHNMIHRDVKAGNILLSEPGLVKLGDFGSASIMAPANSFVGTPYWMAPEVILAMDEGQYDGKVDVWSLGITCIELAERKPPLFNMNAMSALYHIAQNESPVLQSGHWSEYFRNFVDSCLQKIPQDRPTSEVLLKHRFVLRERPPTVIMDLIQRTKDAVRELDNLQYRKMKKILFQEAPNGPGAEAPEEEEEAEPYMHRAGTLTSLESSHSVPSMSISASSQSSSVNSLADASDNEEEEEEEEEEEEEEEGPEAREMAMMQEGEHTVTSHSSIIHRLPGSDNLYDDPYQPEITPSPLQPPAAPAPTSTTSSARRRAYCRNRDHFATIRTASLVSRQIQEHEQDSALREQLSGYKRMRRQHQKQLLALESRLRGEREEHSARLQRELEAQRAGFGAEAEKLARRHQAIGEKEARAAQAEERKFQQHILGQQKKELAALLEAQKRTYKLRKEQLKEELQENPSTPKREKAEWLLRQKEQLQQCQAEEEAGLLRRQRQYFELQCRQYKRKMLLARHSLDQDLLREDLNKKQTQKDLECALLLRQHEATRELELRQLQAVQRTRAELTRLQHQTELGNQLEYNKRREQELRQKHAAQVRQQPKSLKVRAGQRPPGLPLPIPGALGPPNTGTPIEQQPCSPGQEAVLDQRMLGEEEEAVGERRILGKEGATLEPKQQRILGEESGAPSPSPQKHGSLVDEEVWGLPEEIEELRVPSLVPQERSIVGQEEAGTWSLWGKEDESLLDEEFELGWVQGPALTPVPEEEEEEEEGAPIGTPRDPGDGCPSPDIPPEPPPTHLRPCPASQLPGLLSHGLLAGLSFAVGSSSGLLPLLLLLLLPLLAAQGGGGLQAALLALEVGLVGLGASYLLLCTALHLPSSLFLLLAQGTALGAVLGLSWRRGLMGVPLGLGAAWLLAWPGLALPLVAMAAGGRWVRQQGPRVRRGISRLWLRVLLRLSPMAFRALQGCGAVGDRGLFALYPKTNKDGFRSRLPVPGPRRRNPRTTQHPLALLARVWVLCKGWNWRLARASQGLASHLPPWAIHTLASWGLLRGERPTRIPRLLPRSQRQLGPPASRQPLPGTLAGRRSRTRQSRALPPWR

[7] = target: T3, Serine/threonine-protein kinase TAO2 (Homo sapiens); conditions: at 10 µM
[8] = target: T4, Serine/threonine-protein kinase TAO3 (Homo sapiens) (UniProt Q9H2K8); conditions: at 1 µM
T4 sequence (whole entry): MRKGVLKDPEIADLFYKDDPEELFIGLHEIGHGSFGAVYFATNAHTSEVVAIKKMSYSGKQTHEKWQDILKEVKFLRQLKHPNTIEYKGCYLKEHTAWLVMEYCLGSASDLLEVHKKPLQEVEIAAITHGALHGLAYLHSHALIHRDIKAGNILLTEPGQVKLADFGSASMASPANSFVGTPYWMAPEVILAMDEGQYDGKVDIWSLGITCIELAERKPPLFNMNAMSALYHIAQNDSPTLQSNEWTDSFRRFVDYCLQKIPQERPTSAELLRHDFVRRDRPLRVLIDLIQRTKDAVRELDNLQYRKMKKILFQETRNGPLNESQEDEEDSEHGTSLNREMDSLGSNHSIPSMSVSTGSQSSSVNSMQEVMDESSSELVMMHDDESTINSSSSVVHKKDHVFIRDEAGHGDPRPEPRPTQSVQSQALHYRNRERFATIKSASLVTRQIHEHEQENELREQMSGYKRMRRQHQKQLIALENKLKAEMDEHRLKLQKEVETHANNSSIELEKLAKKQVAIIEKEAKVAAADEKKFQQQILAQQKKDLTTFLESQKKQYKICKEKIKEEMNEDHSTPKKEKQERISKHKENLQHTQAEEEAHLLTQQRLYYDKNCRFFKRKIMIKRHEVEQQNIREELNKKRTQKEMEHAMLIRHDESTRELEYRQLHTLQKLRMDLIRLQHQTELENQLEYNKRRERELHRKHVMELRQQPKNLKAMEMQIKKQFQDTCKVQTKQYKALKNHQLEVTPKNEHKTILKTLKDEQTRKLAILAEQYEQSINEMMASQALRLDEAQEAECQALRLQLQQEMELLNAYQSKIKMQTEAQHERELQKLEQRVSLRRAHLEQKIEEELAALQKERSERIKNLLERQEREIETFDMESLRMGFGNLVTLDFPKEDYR

[9] = target: T4, Serine/threonine-protein kinase TAO3 (Homo sapiens); conditions: at 10 µM
[10] = target: T5, Serine/threonine-protein kinase TBK1 (Homo sapiens) (UniProt Q9UHD2); conditions: at 1 µM
T5 sequence (whole entry): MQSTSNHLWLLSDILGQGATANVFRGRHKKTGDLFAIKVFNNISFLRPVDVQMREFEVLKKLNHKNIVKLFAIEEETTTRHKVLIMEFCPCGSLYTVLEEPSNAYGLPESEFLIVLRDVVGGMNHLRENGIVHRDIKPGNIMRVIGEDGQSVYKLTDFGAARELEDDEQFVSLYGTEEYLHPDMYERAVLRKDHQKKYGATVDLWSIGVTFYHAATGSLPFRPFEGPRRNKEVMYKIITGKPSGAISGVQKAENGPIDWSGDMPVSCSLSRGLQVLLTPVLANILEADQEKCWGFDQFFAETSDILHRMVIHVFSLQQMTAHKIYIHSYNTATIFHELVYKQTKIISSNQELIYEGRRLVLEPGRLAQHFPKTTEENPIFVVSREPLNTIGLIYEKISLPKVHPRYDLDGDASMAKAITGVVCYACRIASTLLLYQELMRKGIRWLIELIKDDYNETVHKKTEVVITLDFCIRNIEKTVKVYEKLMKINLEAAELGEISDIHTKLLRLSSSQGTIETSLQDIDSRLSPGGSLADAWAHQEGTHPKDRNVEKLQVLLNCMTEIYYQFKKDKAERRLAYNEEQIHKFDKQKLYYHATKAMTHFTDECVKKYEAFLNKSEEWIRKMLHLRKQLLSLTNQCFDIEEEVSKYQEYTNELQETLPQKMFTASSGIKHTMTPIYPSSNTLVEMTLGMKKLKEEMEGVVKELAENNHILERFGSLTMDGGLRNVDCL

[11] = target: T5, Serine/threonine-protein kinase TBK1 (Homo sapiens); conditions: at 10 µM
[12] = target: T6, TGF-beta receptor type-1 (Homo sapiens) (UniProt P36897); conditions: at 1 µM
T6 sequence (whole entry): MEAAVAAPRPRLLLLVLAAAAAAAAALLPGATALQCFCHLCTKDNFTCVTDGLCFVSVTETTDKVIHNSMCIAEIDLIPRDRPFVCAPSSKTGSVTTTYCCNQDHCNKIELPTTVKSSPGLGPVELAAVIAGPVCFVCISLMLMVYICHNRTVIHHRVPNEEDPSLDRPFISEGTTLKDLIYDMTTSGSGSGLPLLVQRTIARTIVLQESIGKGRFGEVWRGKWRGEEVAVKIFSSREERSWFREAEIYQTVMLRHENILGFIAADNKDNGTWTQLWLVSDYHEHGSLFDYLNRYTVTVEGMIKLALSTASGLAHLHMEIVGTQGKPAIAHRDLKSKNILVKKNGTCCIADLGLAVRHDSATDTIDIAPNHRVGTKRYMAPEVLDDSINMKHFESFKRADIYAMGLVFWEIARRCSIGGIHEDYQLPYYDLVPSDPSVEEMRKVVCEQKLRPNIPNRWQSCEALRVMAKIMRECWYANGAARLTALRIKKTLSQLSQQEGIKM

[13] = target: T6, TGF-beta receptor type-1 (Homo sapiens); conditions: at 10 µM
[14] = target: Insulin-like growth factor 1 receptor (Homo sapiens) (UniProt P08069); conditions: at 1 µM
Chain of Insulin-like growth factor 1 receptor (Homo sapiens) (P08069 31-736 limits assumed): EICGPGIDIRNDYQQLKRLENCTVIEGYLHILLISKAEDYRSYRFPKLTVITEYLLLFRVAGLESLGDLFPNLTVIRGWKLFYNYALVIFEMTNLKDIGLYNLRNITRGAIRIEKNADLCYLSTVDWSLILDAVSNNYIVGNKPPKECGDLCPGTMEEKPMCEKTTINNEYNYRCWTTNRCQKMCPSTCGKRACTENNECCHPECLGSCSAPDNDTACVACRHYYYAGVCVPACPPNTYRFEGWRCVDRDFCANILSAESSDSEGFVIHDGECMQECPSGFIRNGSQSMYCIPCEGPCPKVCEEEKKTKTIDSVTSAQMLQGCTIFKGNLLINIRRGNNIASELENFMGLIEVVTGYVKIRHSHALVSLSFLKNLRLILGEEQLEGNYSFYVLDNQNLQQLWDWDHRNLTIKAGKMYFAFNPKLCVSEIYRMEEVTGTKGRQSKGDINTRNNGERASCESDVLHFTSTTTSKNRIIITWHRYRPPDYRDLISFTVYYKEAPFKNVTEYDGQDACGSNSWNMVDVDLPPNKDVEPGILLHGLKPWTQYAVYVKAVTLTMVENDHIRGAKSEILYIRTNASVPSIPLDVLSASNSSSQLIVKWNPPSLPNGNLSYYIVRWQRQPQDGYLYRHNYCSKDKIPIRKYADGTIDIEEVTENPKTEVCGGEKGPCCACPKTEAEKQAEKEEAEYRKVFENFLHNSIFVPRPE
Chain of Insulin-like growth factor 1 receptor (Homo sapiens) (P08069 741-1367 limits assumed): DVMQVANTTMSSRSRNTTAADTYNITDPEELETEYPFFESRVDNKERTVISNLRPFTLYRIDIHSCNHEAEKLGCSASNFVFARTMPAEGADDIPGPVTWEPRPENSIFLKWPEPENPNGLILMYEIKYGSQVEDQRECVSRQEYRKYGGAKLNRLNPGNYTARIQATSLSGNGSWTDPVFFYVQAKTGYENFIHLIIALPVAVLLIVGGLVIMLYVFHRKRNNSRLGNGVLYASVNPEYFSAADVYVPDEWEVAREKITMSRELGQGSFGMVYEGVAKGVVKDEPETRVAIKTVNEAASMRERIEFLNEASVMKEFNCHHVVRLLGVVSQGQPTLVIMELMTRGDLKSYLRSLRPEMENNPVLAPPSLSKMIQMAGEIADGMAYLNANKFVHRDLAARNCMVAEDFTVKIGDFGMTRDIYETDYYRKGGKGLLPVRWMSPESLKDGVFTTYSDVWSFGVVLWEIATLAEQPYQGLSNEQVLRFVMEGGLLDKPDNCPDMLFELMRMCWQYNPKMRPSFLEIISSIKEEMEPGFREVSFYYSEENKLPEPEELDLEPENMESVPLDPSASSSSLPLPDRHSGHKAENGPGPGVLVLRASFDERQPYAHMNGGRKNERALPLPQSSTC

[15] = target: Insulin-like growth factor 1 receptor (Homo sapiens) (UniProt P08069); conditions: at 10 µM
[16] = target: T7, Inhibitor of nuclear factor kappa-B kinase subunit beta (Homo sapiens) (UniProt O14920); conditions: at 10 µM
T7 sequence (whole entry): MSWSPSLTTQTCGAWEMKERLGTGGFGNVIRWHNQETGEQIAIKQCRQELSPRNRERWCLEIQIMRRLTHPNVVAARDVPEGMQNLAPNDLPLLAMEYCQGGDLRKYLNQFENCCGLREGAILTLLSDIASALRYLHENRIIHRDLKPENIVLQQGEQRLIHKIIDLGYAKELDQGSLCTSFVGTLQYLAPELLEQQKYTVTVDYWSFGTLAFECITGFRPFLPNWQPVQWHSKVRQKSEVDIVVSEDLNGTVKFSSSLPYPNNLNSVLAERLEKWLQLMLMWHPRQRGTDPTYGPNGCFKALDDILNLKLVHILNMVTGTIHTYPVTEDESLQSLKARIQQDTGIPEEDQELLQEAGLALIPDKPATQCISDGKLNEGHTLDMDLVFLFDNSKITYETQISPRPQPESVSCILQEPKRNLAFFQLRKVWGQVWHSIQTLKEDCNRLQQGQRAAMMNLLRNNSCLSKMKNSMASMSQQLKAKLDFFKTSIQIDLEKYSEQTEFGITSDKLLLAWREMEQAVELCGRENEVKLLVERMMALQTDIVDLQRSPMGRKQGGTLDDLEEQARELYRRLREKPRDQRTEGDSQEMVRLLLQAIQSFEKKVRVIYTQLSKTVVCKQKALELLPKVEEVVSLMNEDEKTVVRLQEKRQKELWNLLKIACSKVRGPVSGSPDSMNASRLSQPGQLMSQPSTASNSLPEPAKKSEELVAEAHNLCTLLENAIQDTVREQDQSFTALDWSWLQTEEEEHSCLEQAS

[17] = target: Insulin receptor (Homo sapiens) (UniProt P06213); conditions: at 1 µM
Chain of Insulin receptor (Homo sapiens) (P06213 28-758 limits assumed): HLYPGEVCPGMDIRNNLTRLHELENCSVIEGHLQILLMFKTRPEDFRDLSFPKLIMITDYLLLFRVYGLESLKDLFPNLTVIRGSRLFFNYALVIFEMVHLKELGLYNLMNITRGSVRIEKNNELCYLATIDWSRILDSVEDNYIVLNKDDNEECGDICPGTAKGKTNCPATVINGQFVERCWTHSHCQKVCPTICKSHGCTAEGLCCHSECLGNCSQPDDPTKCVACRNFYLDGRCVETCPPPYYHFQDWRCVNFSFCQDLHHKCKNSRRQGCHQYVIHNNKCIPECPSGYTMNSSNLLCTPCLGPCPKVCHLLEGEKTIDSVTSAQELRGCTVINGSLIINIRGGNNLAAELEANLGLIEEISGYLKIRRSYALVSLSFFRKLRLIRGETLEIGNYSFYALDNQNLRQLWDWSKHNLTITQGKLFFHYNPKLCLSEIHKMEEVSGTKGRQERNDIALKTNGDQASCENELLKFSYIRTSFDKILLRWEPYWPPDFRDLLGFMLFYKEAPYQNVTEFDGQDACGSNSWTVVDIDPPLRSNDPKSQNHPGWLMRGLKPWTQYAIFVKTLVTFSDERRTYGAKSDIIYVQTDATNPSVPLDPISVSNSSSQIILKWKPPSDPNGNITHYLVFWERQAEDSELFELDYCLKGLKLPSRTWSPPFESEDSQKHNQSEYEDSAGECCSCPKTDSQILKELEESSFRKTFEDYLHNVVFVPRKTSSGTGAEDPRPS
Chain of Insulin receptor (Homo sapiens) (P06213 763-1382 limits assumed): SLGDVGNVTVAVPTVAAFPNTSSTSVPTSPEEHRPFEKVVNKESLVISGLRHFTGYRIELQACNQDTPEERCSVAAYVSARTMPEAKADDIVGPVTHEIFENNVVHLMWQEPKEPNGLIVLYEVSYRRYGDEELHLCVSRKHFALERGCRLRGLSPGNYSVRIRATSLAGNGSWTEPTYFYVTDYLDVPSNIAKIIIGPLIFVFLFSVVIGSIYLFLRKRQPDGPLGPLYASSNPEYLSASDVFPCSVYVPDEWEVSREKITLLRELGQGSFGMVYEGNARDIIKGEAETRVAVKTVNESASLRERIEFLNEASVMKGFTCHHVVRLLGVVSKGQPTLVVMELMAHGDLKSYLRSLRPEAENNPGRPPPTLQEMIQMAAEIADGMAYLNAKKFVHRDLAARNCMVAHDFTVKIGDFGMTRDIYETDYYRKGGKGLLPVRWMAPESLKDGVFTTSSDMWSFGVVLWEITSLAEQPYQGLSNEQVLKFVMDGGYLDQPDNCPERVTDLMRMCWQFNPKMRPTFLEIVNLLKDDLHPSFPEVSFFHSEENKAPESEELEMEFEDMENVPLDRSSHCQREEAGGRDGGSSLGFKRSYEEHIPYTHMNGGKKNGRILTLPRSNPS

[18] = target: T7, Inhibitor of nuclear factor kappa-B kinase subunit beta (Homo sapiens); conditions: at 1 µM

Row | SMILES | residual activity [1] [%] | residual activity [2] [%] | residual activity [3] [%] | residual activity [4] [%] | residual activity [5] [%] | residual activity [6] [%] | residual activity [7] [%] | residual activity [8] [%] | residual activity [9] [%] | residual activity [10] [%] | residual activity [11] [%] | residual activity [12] [%] | residual activity [13] [%] | residual activity [14] [%] | residual activity [15] [%] | residual activity [16] [%] | residual activity [17] [%] | residual activity [18] [%]
1 | CC(C)[C@H](CO)Nc1nc(Nc2cc(N)cc(Cl)c2)c2ncn(C(C)C)c2n1 | 73 | 85 | 30 | 92 | 52 | 88 | 73 | 93 | 54 | 97 | 43 | 98 | 91 | 75 | 17 | 88 | 90 | 
2 | O=C1Cc2c([nH]c3ccc(Br)cc23)-c2ccccc2N1 | 25 | 81 | 68 | 76 | 28 |  |  |  |  | 53 | 31 |  |  |  |  |  | 95 | 
3 | O=C1C(Cl)=C(N2C(=O)CCC2=O)C(=O)c2ccccc21 | 101 | 94 | 83 | 89 | 94 |  |  | 101 | 94 | 68 | 60 | 100 | 90 | 90 | 101 | 92 | 100 | 116
